Where “and” joins values, the source holds several entries; their conditions need not be identical. Identical values can stand only once. Records with an inconclusive call do not appear. Some compounds were tested as several samples or in several runs, with calls that do not always agree. Calls of active or inactive are those of the source. Unless noted, the call rests on the fitted dose curve; in most records, active means well fitted curve in the direction sought with a large enough effect in the repeat runs; inconclusive means weak or mixed curves; inactive means no such curve, though single readings can be large; an effect the other way counts as inactive or inconclusive.

A short description of assay [1]: qHTS assay to identify small molecule agonists of the sonic hedgehog signaling (Shh) pathway (AID 1259368; calls by dose curve;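 further: NIH/3T3-derived 3T3Gli1-Luc cells carrying a stable Gli1-driven firefly luciferase reporter; series mostly up to about 92 µM; nearly all actives have a fitted effect of over 15% in size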). The gist of the method: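 Hedgehog pathway agonism scored by increased firefly luciferase luminescence in 3T3Gli1-Luc cells treated 24 hr at 37 C; detection used a 30 min room-temperature reagent incubation.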
A general note: In qHTS, concentration-response curves come from the screen itself.

A short description of assay [2]: qHTS assay to identify small molecule antagonists of the sonic hedgehog signaling (Shh) pathway (AID 1259369; calls by dose curve; further: nearly all actives have a fitted effect of over 45% in size; further: potency means the concentration at half of the fitted maximal effect). The method in brief:
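NIH/3T3 stable Gli1-Luc clone, 2,000 cells/well, 4hr settle; cpd + conditioned medium 24hr; Luc reagent 30min RT; luminescence.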

Assay [3] is described as follows: qHTS assay to identify small molecule agonists of the androgen receptor (AR) signaling pathway in the presence of an antagonist - cell viability counter screen (AID 1259379). Further: nearly all actives have a fitted effect of over 25% in size. Further: potency means the concentration at half of the fitted maximal effect. The method in brief: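 MDA-kb2 viability measured by CellTiter-Fluor fluorescence in the same wells as the luciferase signal; nilutamide 3.0uM final; 15-point compound titration; 16 hr at 37C.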

Assay [4] is described as follows: qHTS assay to identify small molecule agonists of the estrogen receptor beta (ER-beta) signaling pathway - cell viability counter screen (AID 1259380). Further: nearly all actives have a fitted effect of over 30% in size. Further: potency means the concentration at half of the fitted maximal effect. The method in brief: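 Measured: luminescence from CellTiter-Glo after 30 min at room temperature, added to wells already read for the LiveBLAzer FRET reporter (2 hr substrate); ER-beta-UAS-bla HEK293T cells had 16 hr compound treatment at 37C, 5% CO2.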

Assay [5] is described as follows: qHTS assay to identify small molecule agonists or antagonists of the thyroid stimulating hormone receptor (TSHR) signaling pathway - wild type cell line counter screen (AID 1259384; calls by dose curve). The method in brief:
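Wild-type HEK293 cells were plated 18 h at 37 C/5% CO2, pin-dosed with compound plus Ro20-1724 medium, held 30 min at room temperature, then given cAMP-d2 and anti-cAMP-cryptate; fluorescence was read after 1 h. Fifteen concentrations, triplicate.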

Assay [6] deals with Thyrotropin receptor (Homo sapiens) (UniProt P16473). The assay is described as follows: qHTS assay to identify small molecule antagonists of the thyroid stimulating hormone receptor (TSHR) signaling pathway (AID 1259385; calls by dose curve; further: nearly all actives have a fitted effect of over 20% in size; further: potency means the concentration at half of the fitted maximal effect). The method in brief:
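TSHR-HEK293 cells were plated and held 18 h at 37C/5% CO2, then given compound plus Ro20-1724 and stimulated with TSH at 1.5 ng/mL final. After 30 min at room temperature, cAMP was detected with cAMP-d2/anti-cAMP-cryptate (1 h) by fluorescence.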

A short description of assay [7]: qHTS assay to identify small molecule agonists of the estrogen receptor alpha (ER-alpha) signaling pathway in the presence of an antagonist - cell viability counter screen (AID 1259386).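 Further: series mostly up to about 92 µM; cells exposed to compounds for 22 h at 37 °C before the viability read; nearly all actives have a fitted effect of over 30% in size.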 The gist of the method: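 The test measures whether compounds kill ER-alpha reporter cells (VM7Luc4E2) under antagonist co-treatment (ICI-182,780, 10.0nM). Fluorescence from CellTiter-Fluor is read after a 22hr exposure.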

Assay [8] addresses Progesterone receptor (Homo sapiens) (UniProt P06401). The assay is described as follows: qHTS assay to identify small molecule agonists of the progesterone receptor (PR) signaling pathway (AID 1346784; calls by dose curve; further: nearly all actives have a fitted effect of over 30% in size). The gist of the method:
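PR-UAS-bla HEK 293T cells (beta-lactamase reporter under UAS) in 2% charcoal-stripped FBS, dosed with 23 nL compound after 6 hr, incubated 16hr at 37C. LiveBLAzer B/G FRET substrate added, fluorescence read after 2 hours.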

Assay [9] has the same target. Nature of the assay: qHTS assay to identify small molecule antagonists of the progesterone receptor (PR) signaling pathway (AID 1346795; active means well fitted inhibition curve with a large enough effect in the signal ratio in the repeat runs, not every such curve was filed as active; the % refers to the signal ratio; further: potency means the concentration at half of the fitted maximal effect). The method in brief: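 PR-UAS-bla HEK293T cells with beta-lactamase reporter under UAS control, in 2% charcoal-stripped FBS, treated with compounds plus 1 nM promegestone (R5020, final) for 16 hr at 37C. Read-out: FRET beta-lactamase substrate fluorescence after 2 hr at room temperature.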

Assay [10] is described as follows: qHTS assay to identify small molecule antagonists of the progesterone receptor (PR) signaling pathway - cell viability counter screen (AID 1346798). Further: series mostly up to about 92 µM; nearly all actives have a fitted effect of over 50% in size. The gist of the method: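 PR-UAS-bla HEK293T cells, 3,000/well in 2% charcoal-stripped FBS medium, dosed with compounds plus R5020 agonist and incubated 16 h at 37C. Viability then measured in the same wells by CellTiter-Glo luminescence after 30 min at RT.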

The nature of assay [11]: qHTS assay to identify small molecule antagonists of the TGF-beta/Smad signaling pathway - cell viability counter screen (AID 1346824). Further: nearly all actives have a fitted effect of over 50% in size. The gist of the method: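 SBE-bla HEK 293T cells were plated overnight at 37 C, then given compounds in DMSO plus TGF-beta1 (added as 0.25 ng/mL solution) for 5 hr. After the bla read, CellTiter-Glo was added to the same wells and luminescence read after 30 min at room temperature.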

Assay [12] is described as follows: qHTS assay to identify small molecule agonists of the TGF-beta/Smad signaling pathway - cell viability counter screen (AID 1346829). Further: top concentration of the series differs between compounds; nearly all actives have a fitted effect of over 45% in size. The method in brief: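 After overnight seating at 37 C and 5% CO2, reporter cells got compounds for 5 hr and FRET substrate for 2 hr; cell viability then came from CellTiter-Glo luminescence.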
Assay [13] is described as follows: qHTS assay to identify small molecule agonists of the TGF-beta/Smad signaling pathway (AID 1346859; active means well fitted activation curve with a large enough effect in the signal ratio in the repeat runs, not every such curve was filed as active; the % refers to the signal ratio; further: series mostly up to about 77 µM). The method in brief:
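SBE-bla HEK293T cells plated overnight, then compound exposure for 5 h at 37 C. Beta-lactamase reporter read with LiveBLAzer B/G FRET substrate after 2 h at room temperature, fluorescence at 405 nm excitation, 460/530 nm emission.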

In assay [14] the target is Thyrotropin-releasing hormone receptor (Homo sapiens) (UniProt P34981). Nature of the assay: qHTS assay to identify small molecule antagonists of the thyrotropin-releasing hormone receptor (TRHR) signaling pathway (AID 1346877; active means well fitted inhibition curve with a large enough effect in the repeat runs, not every such curve was filed as active; further: series mostly up to about 51 µM). The method in brief: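 Overnight-plated (18 h, 37 °C) HEK293 cells expressing TRHR were dye-loaded 2 h, treated with compound, then stimulated with TRH at 1 nM final. Fluorescence intensity was captured every second for 3 min.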

Assay [15] deals with Estrogen receptor beta (Homo sapiens) (UniProt Q92731). The assay is described as follows: qHTS assay to identify small molecule agonists of the estrogen receptor beta (ER-beta) signaling pathway (AID 1259377; active means well fitted activation curve with a large enough effect in the signal ratio in the repeat runs, not every such curve was filed as active; the % refers to the signal ratio). The gist of the method:
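ER-beta-UAS-bla HEK293T cells in medium with 2% charcoal-stripped FBS were exposed to compounds for 16 h at 37C. Beta-lactamase reporter activity was read as fluorescence after 2 h with LiveBLAzer B/G FRET substrate at room temperature.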

For assay [16] the target is unchanged. Nature of the assay: qHTS assay to identify small molecule antagonists of the estrogen receptor beta (ER-beta) signaling pathway (AID 1259378; active means well fitted inhibition curve with a large enough effect in the signal ratio in the repeat runs, not every such curve was filed as active; the % refers to the signal ratio; further: potency means the concentration at half of the fitted maximal effect). The method in brief:
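ER-beta-UAS-bla HEK293T (GripTite) cells in 2% charcoal-stripped FBS medium were preincubated 6 hr at 37C, dosed with compound, then stimulated with 1 nM E2 (final) for 16 hr; beta-lactamase reporter read by B/G FRET fluorescence after 2 hr substrate loading.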

Assay [17] in a line: qHTS assay to identify small molecule antagonists of the estrogen receptor beta (ER-beta) signaling pathway - cell viability counter screen (AID 1259382). Further: nearly all actives have a fitted effect of over 55% in size. Further: potency means the concentration at half of the fitted maximal effect. The gist of the method:
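Readout: luminescence, CellTiter-Glo, same wells as bla assay. System: ER-beta-UAS-bla GripTite HEK293T, 2% charcoal-stripped FBS. Exposure: compounds plus 1nM 17-beta-estradiol, 16 hr, 37C.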

Assay [18] has as its target Estrogen receptor (Homo sapiens) (UniProt P03372). Nature of the assay: qHTS assay to identify small molecule agonists of the estrogen receptor alpha (ER-alpha) signaling pathway in the presence of an antagonist (AID 1259383; calls by dose curve; further: top concentration of the series differs between compounds; nearly all actives have a fitted effect of over 15% in size). The gist of the method:
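Quantitative HTS confirmation: compounds titrated at 15 concentrations onto estrogen-deprived VM7Luc4E2 cells carrying a four-ERE luciferase construct, with ICI-182,780 present at 10.0nM final. Signal is luminescence after 22hr exposure.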

Assay [19] in a line: qHTS assay to identify small molecule agonists of the progesterone receptor (PR) signaling pathway - cell viability counter screen (AID 1346799; calls by dose curve; further: nearly all actives have a fitted effect of over 45% in size). The method in brief: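 Counter screen in the PR-UAS-bla HEK293T wells (2% charcoal-stripped FBS, 16 h compound exposure at 37 C) after the bla read. CellTiter-Glo added, 30 min at room temperature, luminescence read as cell viability.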

Assay [20] addresses Androgen receptor (Homo sapiens) (UniProt P10275). Nature of the assay: qHTS assay to identify small molecule agonists of the androgen receptor (AR) signaling pathway in the presence of an antagonist (AID 1259381; calls by dose curve; further: nearly all actives have a fitted effect of over 15% in size). The method in brief: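 Luminescent ONE-Glo read, 30min at room temperature, follows 16hr compound exposure (15 concentrations) of MDA-kb2 cells at 37C, 0% CO2, with nilutamide added at 3.0uM final.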

Chain of Progesterone receptor (Homo sapiens) (P06401 whole entry, looked up): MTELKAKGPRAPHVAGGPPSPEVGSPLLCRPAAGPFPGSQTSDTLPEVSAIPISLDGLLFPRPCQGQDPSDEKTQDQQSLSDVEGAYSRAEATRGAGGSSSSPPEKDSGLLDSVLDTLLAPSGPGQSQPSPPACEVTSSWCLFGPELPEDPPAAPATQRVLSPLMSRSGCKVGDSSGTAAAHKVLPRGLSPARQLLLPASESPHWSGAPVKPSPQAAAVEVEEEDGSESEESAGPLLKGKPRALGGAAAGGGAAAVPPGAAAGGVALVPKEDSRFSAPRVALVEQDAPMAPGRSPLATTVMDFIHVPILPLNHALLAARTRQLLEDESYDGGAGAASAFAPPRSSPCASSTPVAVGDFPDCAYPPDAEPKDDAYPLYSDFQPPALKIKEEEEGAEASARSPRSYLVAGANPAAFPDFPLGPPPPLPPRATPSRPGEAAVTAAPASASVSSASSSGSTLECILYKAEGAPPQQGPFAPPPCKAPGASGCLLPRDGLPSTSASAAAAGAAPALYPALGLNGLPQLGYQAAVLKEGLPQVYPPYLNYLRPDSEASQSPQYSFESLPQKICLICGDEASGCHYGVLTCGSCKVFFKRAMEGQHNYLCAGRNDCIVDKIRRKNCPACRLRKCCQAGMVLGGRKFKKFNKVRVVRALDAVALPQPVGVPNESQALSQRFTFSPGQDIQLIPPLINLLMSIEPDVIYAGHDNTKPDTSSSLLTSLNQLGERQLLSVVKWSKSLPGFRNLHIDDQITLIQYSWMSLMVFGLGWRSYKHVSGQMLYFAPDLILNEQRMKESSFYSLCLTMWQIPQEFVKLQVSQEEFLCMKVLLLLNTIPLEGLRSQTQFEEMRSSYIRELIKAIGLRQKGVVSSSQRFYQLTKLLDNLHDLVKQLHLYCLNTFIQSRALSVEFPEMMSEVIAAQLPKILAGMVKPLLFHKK
Chain of Androgen receptor (Homo sapiens) (P10275 whole entry, looked up): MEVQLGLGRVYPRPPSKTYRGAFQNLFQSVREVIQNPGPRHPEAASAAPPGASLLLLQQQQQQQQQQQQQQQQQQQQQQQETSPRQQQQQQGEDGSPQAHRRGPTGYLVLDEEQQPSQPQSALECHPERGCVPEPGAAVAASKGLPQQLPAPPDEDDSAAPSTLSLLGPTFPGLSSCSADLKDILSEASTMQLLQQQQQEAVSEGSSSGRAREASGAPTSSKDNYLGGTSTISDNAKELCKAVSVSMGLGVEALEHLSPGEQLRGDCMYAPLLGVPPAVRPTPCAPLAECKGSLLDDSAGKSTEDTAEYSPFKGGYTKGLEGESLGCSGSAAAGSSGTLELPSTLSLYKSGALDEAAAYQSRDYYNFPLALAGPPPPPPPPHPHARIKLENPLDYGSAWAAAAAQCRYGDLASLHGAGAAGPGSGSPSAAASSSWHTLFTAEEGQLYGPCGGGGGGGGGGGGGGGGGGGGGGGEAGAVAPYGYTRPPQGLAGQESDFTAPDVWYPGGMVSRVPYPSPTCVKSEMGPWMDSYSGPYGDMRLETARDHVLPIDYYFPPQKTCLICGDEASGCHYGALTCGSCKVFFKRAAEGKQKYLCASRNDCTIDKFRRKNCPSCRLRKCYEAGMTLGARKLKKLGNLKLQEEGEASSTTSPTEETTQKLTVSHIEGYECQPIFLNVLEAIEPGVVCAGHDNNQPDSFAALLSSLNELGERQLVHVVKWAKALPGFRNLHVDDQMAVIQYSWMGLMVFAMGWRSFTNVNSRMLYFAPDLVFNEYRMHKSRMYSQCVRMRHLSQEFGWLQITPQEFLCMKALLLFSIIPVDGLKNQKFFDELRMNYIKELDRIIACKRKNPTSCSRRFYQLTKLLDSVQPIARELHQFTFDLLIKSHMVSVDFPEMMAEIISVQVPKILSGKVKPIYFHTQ
Chain of Thyrotropin-releasing hormone receptor (Homo sapiens) (P34981 whole entry, looked up): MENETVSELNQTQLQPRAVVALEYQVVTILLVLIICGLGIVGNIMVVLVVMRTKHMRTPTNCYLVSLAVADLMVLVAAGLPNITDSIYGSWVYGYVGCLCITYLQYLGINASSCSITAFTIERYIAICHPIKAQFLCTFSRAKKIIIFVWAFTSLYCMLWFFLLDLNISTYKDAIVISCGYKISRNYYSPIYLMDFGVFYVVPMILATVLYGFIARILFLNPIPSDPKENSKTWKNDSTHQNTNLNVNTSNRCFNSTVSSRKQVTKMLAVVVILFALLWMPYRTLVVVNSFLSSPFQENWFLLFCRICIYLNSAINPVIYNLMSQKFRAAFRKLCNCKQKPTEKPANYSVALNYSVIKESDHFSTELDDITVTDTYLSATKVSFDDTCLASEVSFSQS
Chain of Estrogen receptor (Homo sapiens) (P03372 whole entry, looked up): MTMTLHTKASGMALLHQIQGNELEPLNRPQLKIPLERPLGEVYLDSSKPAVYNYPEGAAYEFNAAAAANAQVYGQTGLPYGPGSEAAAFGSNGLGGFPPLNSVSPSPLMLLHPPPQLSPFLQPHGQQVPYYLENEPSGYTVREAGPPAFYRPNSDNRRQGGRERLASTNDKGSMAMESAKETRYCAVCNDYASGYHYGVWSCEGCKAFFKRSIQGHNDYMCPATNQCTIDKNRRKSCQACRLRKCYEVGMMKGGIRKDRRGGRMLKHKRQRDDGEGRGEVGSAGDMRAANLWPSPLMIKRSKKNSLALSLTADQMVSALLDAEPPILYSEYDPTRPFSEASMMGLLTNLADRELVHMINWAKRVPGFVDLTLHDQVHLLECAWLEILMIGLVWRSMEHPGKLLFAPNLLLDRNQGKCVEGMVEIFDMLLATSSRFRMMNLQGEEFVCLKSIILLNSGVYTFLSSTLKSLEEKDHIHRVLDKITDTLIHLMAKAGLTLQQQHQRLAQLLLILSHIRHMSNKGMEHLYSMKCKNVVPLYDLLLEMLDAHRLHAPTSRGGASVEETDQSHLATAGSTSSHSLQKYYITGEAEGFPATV
Chain of Thyrotropin receptor (Homo sapiens) (P16473 whole entry, looked up): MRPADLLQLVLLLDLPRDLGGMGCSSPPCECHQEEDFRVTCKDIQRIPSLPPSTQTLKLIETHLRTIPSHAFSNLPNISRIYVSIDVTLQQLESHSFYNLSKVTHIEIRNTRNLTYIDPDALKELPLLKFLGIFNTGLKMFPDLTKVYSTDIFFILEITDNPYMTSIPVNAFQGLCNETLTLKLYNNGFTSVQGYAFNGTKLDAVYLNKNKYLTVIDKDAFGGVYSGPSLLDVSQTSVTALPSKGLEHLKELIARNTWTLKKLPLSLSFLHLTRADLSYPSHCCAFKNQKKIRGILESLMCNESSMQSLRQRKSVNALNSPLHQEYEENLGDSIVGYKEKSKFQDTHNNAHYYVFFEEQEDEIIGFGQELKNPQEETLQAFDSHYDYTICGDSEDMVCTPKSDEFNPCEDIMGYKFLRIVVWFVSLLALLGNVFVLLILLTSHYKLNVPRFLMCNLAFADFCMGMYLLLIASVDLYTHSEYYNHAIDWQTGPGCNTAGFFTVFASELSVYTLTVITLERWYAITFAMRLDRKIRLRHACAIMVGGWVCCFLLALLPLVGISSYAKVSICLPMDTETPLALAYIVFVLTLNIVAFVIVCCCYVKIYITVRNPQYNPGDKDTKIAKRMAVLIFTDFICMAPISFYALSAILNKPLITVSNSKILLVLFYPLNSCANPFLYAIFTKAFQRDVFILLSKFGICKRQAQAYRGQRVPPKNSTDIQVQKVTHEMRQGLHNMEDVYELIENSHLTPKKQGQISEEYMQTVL
Chain of Estrogen receptor beta (Homo sapiens) (Q92731 whole entry, looked up): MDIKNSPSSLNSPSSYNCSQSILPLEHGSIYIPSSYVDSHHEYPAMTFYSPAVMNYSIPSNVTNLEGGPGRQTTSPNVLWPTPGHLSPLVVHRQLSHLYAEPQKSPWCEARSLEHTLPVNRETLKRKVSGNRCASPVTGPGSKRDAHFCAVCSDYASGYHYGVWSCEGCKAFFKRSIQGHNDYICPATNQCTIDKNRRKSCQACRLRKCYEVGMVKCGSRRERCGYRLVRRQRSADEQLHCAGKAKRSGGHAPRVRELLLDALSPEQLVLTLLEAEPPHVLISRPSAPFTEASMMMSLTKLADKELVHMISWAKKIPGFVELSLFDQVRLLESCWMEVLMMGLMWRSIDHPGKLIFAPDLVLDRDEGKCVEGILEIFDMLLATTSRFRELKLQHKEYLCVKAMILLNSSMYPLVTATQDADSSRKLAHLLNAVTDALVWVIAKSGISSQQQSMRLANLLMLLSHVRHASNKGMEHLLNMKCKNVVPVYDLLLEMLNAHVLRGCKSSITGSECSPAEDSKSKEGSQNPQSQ

`COc1ccc(C(=O)CC(=O)c2ccc(C(C)(C)C)cc2)cc1`: the Potency result in assay [1], in [2], in [4], in [6], in assay [7] and in assay [8] was “inactive” in each case. The Potency result in assay [9], in assay [10], in assay [11], in assay [12] and in assay [14] was “inactive” each time. In addition, the Potency in [3] is 58.7 µM (active) and inactive. For the same compound, the compound was classed as inactive in assay [5] and in assay [13].

Turning to `O=C(OCc1ccccc1)c1ccccc1O`, the Potency entry in assay [2], in assay [15], in assay [16], in [3], in assay [4] and in [17] was “inactive” each time. In addition, the Potency entry in assay [18], in [6], in assay [7], in assay [8], in assay [9] and in [10] was “inactive” throughout. Moreover, the Potency result in assay [19], in [11], in assay [12] and in assay [14] was “inactive” throughout. Besides, the compound was called inactive in [5] and in assay [13].

As for `CCC(C)OC(=O)c1ccc(O)cc1` (stereo unspecified), the Potency result in [1], in assay [2], in assay [3], in assay [4], in assay [6] and in [7] was “inactive” throughout. In addition, the Potency entry in assay [8], in [10], in [11], in assay [12] and in assay [14] was “inactive” throughout. The call in assay [5] and in assay [13] was inactive. For the same compound, the Potency in assay [9] is 48.9 µM (active) and 54.5 µM (active).

Take `CC(C)OC(=O)C(C)(C)Oc1ccc(C(=O)c2ccc(Cl)cc2)cc1`: the Potency entry in assay [1], in assay [15], in assay [3], in [4], in [17] and in assay [7] was “inactive” in each case. The Potency entry in assay [8], in [11] and in [12] was “inactive” in each case. Also, the Potency in [2] is 27.3 µM (active) and inactive; in assay [6] it was 26.6 µM (active); in [9], 17.2 µM (active) and 21.1 µM (active). For the same compound, the outcome in assay [20], in [5] and in assay [13] was inactive.

On to `O=CCCCC=O`, for which the Potency entry in [1], in [2], in assay [3], in assay [4], in assay [18] and in assay [7] was “inactive” in each case. The Potency result in assay [8], in [9], in [10], in assay [11], in assay [12] and in assay [14] was “inactive” throughout. The call in assay [13] was inactive.

Take `C#C[C@]1(O)CC[C@H]2[C@@H]3CCC4=Cc5oncc5C[C@]4(C)[C@H]3CC[C@@]21C`: the Potency result in [1], in [3], in [18], in [6], in assay [7] and in assay [11] was “inactive” each time. In addition, the Potency result in assay [12] and in assay [14] was “inactive” in each case. The Potency was 2.17 µM (active) and 11.9 µM (active) in assay [2]; 15.4 µM (active) in [16]; 61.1 µM (active) and 29.8 µM (active) in [4]; 48.6 µM (active) and 26.6 µM (active) in [17]; 61.1 nM (active) in assay [9]. The compound was called inactive in assay [5] and in [13].

As for `OCCO`, the Potency result in [1], in assay [2], in assay [3], in [4], in [17] and in [6] was “inactive” in each case. Moreover, the Potency entry in assay [7], in [8], in [9], in assay [10], in assay [11] and in assay [12] was “inactive” throughout. Also, the Potency result in assay [14] is “inactive”. Further, the outcome in [20], in assay [5] and in [13] was inactive.

Turning to `Oc1ccc(O)cc1`, the Potency entry in assay [1], in assay [16], in [3], in assay [4], in assay [17] and in [6] was “inactive” throughout. The Potency entry in assay [7], in assay [8], in assay [9], in assay [19], in assay [11] and in [12] was “inactive” each time. In addition, the Potency result in assay [14] was “inactive”. The Potency in [2] was 4.3 µM (active) and 2.17 µM (active) and 6.68 µM (active). Moreover, the result in assay [5] and in assay [13] was inactive.
